According to patent US20110177501, “BIOSENSOR FOR DETECTION AND VISUALISATION OF SINGLE-STRANDED DNA” (MEDICAL RESEARCH COUNCIL, published 2011):

Target: 6-IATR-E. coli SSB (G26C) (Escherichia coli, UniProt P0AGE0 SEQ:1-177, G26C)
Experiment: competition; stated only as similar result to IDCC-G26C
Conditions: tags: 6-IATR label on Cys26; chain copies: 4 (stated, tetramer); ssDNA

“TTTTTTTTTTTTTTTTTTTTTTTTTTTTTTTTTTTTTTTTTTTTTTTTTTTTTTTTTTTTTTTTTTTTTT” was tested, and the binding signal was roughly 28 fold Kd vs unlabeled SSB.
